Shown are actives, neighbours in structure and some others; about 1% of the full set was active somewhere.
S1P4 ag: agonists of human S1P4 receptor; O95977; S1P4-expressing cell line, agonist reporter assay; activation, % at 4.98 µM; 220,000 compounds, 0.35% hits; in the data active = activation above about 11%
Target sequence (O95977 whole entry, looked up): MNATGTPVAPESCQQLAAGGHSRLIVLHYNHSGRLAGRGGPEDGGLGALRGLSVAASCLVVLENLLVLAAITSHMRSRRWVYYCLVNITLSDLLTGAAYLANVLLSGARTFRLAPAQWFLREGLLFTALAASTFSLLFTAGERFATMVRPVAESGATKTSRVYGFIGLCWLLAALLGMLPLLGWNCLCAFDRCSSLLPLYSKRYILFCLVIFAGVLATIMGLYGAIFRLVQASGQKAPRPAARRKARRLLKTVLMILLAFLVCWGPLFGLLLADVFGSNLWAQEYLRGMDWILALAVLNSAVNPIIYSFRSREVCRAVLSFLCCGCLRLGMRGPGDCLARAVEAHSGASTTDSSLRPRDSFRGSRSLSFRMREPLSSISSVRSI
Hsp70 act: Hsp70 transcriptional activation, primary screen; HeLa Hsp70 promoter luciferase reporter, luminescence; scaled: vehicle 0, proteasome-inhibitor control 100%; activation, % at 10 µM; 200,000 compounds, 0.04% hits;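 active = activation above the mean across all tested compounds plus 3 SD, cutoff set per campaign, cut at about 5.5% in these data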
HSV augment: increases HSV replication in cells; HSV replication augmentation in cells, fold increase; maximum fold increase; 220,000 compounds, 0.005% hits; AID 1956; in the data active = maximum fold increase above about 1.5; inconclusive = no clear call, values can overlap the other calls; tested in PC3 cells
TNF necrop inh: TNF-alpha cell death inhibition in Jurkat FADD-/- cells; Jurkat FADD-/- TNF necroptosis rescue, ATP luminescence, 24 h; 0 = TNF only, 100 = no-TNF cells; activation (protection from cell death), % at 10 µM; 220,000 compounds, 0.068% hits;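 active = activation, meaning protection from cell death, of at least 50% relative to plate controls; inactive = activation below 50%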;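 note: necroptosis triggered by 40 ng/mL TNF-alpha added together with compound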
S1P4 antagonist: human S1P4 receptor antagonism. O95977. S1P4-expressing cells, antagonist mode, reporter read-out. inhibition, % at 4.98 µM. 220,000 compounds, 0.26% hits. AID 1510; in the data active = inhibition above about 29%
L929 necroptosis: L929 zVAD cell death inhibition; L929 zVAD necroptosis rescue, ATP luminescence, 24 h; with zVAD 60 µM; viability rescue, % at 10 µM; 220,000 compounds, 0.38% hits; AID 1377;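 active = activation, scaled between plate controls, above about 75%, limit read from the data; inactive = activation under that limit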
Large screens that a line does not name were inactive; ! = a repeat was not active.

CCC(C)(C)NC(=O)c1ccc2c(c1)N(CC(=O)OC)C(=O)C(C)(C)O2	none
O=C(CN1CCCCCC1)NCC1CCCO1 (stereo not drawn)	none
N#CC(C#N)=C1C=CC=CN1/C(=C\c1ccco1)C(=O)c1ccc(Br)cc1	TNF necrop inh 62
CCn1c([N+](=O)[O-])nc2c1c(=O)[nH]c(=O)n2C	TNF necrop inh 51
COc1ccc(-n2c(C)nc3sc4c(c3c2=O)CCC4)cc1	TNF necrop inh 93
Cc1nn(Cc2ccc(F)cc2)c(C)c1NC(=O)c1cc(-c2ccc3c(c2)OCO3)on1	none
COC(=O)COc1cccc(-n2cnnn2)c1	none
CS(=O)(=O)N1N=C(c2ccco2)CC1c1ccccc1Cl (stereo not drawn)	none (no result: Hsp70 act)
Cc1ccc(NC(=O)CCn2c(=O)[nH]c3ccsc3c2=O)cc1	none
COc1ccc(-n2nnnc2S(=O)(=O)CC(=O)N2CCCCC2)cc1	S1P4 antagonist 54, L929 necroptosis 79
C/C(=N/NC(=O)c1ccncc1)c1cc2ccc(O)cc2oc1=O	S1P4 ag 48
CCc1nc(N)c(C#N)c(-c2ccncc2)c1C	none
CCC(Cc1ccccc1)NC(=O)C1=C(C)C(=O)OC12CCC(C)CC2 (stereo not drawn)	none
COc1ccc(Br)cc1/C=C/C(=O)Nc1c(C)cccc1C	S1P4 antagonist 95
CCOC(=O)c1c(NC(=O)N/N=C/c2ccccc2OCC)sc(C(C)=O)c1C	none
COc1cccc2c1C(=O)c1c(O)c3c(c(O)c1C2=O)C[C@@](O)(C(C)=O)C[C@@H]3O[C@H]1C[C@H](N)[C@H](O)[C@H](C)O1	Hsp70 act 12, S1P4 antagonist 101 (no result: HSV augment)
CCOc1ccc(-n2c(C)c(C(C)=O)c3cc(OCC(N)=O)ccc32)cc1	none
CC1CC(C)CN(C(=O)CSc2nnc(-c3ccc(Cl)cc3)o2)C1 (stereo not drawn)	L929 necroptosis 83
COc1ccc(NC(=O)Nc2cccc(OC)c2)cc1	none
CN1CCN(S(=O)(=O)c2ccc(NC(=S)NC(=O)c3ccc(Cl)cc3)cc2)CC1	S1P4 ag 13 (no result: HSV augment)
Cn1[nH]c(C(F)(F)F)c(C=NCc2ccc(Cl)cc2)c1=O	none
Cc1nnc(N2CCCCC2)c2ccccc12	none
COc1ccc(Br)cc1/C=C/C(=O)c1ccc(NC(C)=O)cc1	L929 necroptosis 88
CC1C(c2ccccc2)N(C)C(c2ccccc2)C(C)C1(O)C#Cc1ccccc1 (stereo not drawn)	S1P4 ag 40
O=C(COC(=O)CCSc1ccccc1)Nc1cc(F)ccc1F	none
Cc1ccc(N=Nc2c(O)n(CN3CCOCC3)c3ccccc23)cc1	L929 necroptosis 85 (no result: HSV augment)
COc1cc(/C=N/Nc2ccc(Cl)c(C(=O)O)c2)ccc1OC(=O)c1cccs1	S1P4 ag 12
O=C(CCC(=O)c1ccc(Br)cc1)Nc1cccc(C(F)(F)F)c1	L929 necroptosis 91
Cc1ccc(-c2nnc(SCC(=O)N3CC(C)CC(C)C3)o2)cc1C (stereo not drawn)	none
O=C(CCc1nnc(CCCc2ccccc2)o1)NCCCC1CCCC1	none
O=C(CSC(=S)N1CCOCC1)N1N=CCC1c1ccccc1 (stereo not drawn)	TNF necrop inh 50
CC(=O)N(CC1CCCO1)c1nnc(-c2ccccn2)s1 (stereo not drawn)	TNF necrop inh 65
COc1cccc(C2/C(=C(\O)c3ccc4c(c3)OCCO4)C(=O)C(=O)N2CCCN(C)C)c1OC (stereo not drawn)	S1P4 ag 38 (no result: HSV augment)
Cc1[nH]c(=O)[nH]c(=O)c1S(=O)(=O)N1CCCC(C(=O)NCCC2=CCCCC2)C1 (stereo not drawn)	none
COc1ccc(-c2cc(C(=O)Nc3cc(C)nn3-c3ccccc3)no2)cc1OC	none

Screening results (PubChem)
